# In publication PMC11006913:
# Key:
# HOXA7 [1] = molecular target: HOXA7 (Homo sapiens, UniProt P31268 116-202); test: PBM; 200 nM protein, PBS; details: dsDNA, one strand shown
# HOXA7 [2] = molecular target: HOXA7 (Homo sapiens, UniProt P31268 116-202, W177C); test: PBM; 200 nM protein, PBS; details: dsDNA, one strand shown
# Sequence of HOXA7 (Homo sapiens, UniProt P31268 116-202, W177C) (P31268 116-202 W177C): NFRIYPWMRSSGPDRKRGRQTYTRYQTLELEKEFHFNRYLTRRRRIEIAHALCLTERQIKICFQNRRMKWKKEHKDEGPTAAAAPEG
# Sequence of HOXA7 (Homo sapiens, UniProt P31268 116-202) (P31268 116-202): as the sequence (P31268 116-202 W177C) above, with C62W counted along it
Sequence,binding signal (HOXA7 [1]),binding signal (HOXA7 [2])
CTCAGCTC,"8.44 upbm affinity estimate (log intensity, higher = more binding, comparable within an allelic series)","8.39 upbm affinity estimate (log intensity, higher = more binding, comparable within an allelic series)"
CTTCTAGA,"8.36 upbm affinity estimate (log intensity, higher = more binding, comparable within an allelic series)","8.5 upbm affinity estimate (log intensity, higher = more binding, comparable within an allelic series)"
CTGAAGGC,"8.34 upbm affinity estimate (log intensity, higher = more binding, comparable within an allelic series)","8.31 upbm affinity estimate (log intensity, higher = more binding, comparable within an allelic series)"
CTCTGAGC,"8.36 upbm affinity estimate (log intensity, higher = more binding, comparable within an allelic series)","8.46 upbm affinity estimate (log intensity, higher = more binding, comparable within an allelic series)"
CAAGCACC,"8.65 upbm affinity estimate (log intensity, higher = more binding, comparable within an allelic series)","8.49 upbm affinity estimate (log intensity, higher = more binding, comparable within an allelic series)"
AGGCCCAG,"8.42 upbm affinity estimate (log intensity, higher = more binding, comparable within an allelic series)","8.28 upbm affinity estimate (log intensity, higher = more binding, comparable within an allelic series)"
CCAGGTCG,"8.48 upbm affinity estimate (log intensity, higher = more binding, comparable within an allelic series)","8.45 upbm affinity estimate (log intensity, higher = more binding, comparable within an allelic series)"
ACCGCTCC,"8.61 upbm affinity estimate (log intensity, higher = more binding, comparable within an allelic series)","8.49 upbm affinity estimate (log intensity, higher = more binding, comparable within an allelic series)"
CGCTGTGC,"8.49 upbm affinity estimate (log intensity, higher = more binding, comparable within an allelic series)","8.35 upbm affinity estimate (log intensity, higher = more binding, comparable within an allelic series)"
CAAAGCGG,"8.47 upbm affinity estimate (log intensity, higher = more binding, comparable within an allelic series)","8.45 upbm affinity estimate (log intensity, higher = more binding, comparable within an allelic series)"
CGAGGACG,"8.54 upbm affinity estimate (log intensity, higher = more binding, comparable within an allelic series)","8.4 upbm affinity estimate (log intensity, higher = more binding, comparable within an allelic series)"
CAGTAATC,"9.67 upbm affinity estimate (log intensity, higher = more binding, comparable within an allelic series)","8.66 upbm affinity estimate (log intensity, higher = more binding, comparable within an allelic series)"
AGCAGAAG,"8.46 upbm affinity estimate (log intensity, higher = more binding, comparable within an allelic series)","8.54 upbm affinity estimate (log intensity, higher = more binding, comparable within an allelic series)"
AAGGACTG,"8.44 upbm affinity estimate (log intensity, higher = more binding, comparable within an allelic series)","8.4 upbm affinity estimate (log intensity, higher = more binding, comparable within an allelic series)"
ACCTAATC,"9.7 upbm affinity estimate (log intensity, higher = more binding, comparable within an allelic series)","8.88 upbm affinity estimate (log intensity, higher = more binding, comparable within an allelic series)"
CCCCGTTA,"9.61 upbm affinity estimate (log intensity, higher = more binding, comparable within an allelic series)","8.75 upbm affinity estimate (log intensity, higher = more binding, comparable within an allelic series)"
CGGTCCGC,"8.63 upbm affinity estimate (log intensity, higher = more binding, comparable within an allelic series)","8.41 upbm affinity estimate (log intensity, higher = more binding, comparable within an allelic series)"
AGAATTAC,"9.68 upbm affinity estimate (log intensity, higher = more binding, comparable within an allelic series)","8.8 upbm affinity estimate (log intensity, higher = more binding, comparable within an allelic series)"
CAGAGGAG,"8.43 upbm affinity estimate (log intensity, higher = more binding, comparable within an allelic series)","8.46 upbm affinity estimate (log intensity, higher = more binding, comparable within an allelic series)"
CCGCTTCG,"8.43 upbm affinity estimate (log intensity, higher = more binding, comparable within an allelic series)","8.41 upbm affinity estimate (log intensity, higher = more binding, comparable within an allelic series)"
CATTTACA,"9.74 upbm affinity estimate (log intensity, higher = more binding, comparable within an allelic series)","8.8 upbm affinity estimate (log intensity, higher = more binding, comparable within an allelic series)"
AGAGACTG,"8.18 upbm affinity estimate (log intensity, higher = more binding, comparable within an allelic series)","8.35 upbm affinity estimate (log intensity, higher = more binding, comparable within an allelic series)"
AGGCAAGG,"8.35 upbm affinity estimate (log intensity, higher = more binding, comparable within an allelic series)","8.48 upbm affinity estimate (log intensity, higher = more binding, comparable within an allelic series)"
CCTTCCGC,"8.39 upbm affinity estimate (log intensity, higher = more binding, comparable within an allelic series)","8.37 upbm affinity estimate (log intensity, higher = more binding, comparable within an allelic series)"
CACCTACG,"8.56 upbm affinity estimate (log intensity, higher = more binding, comparable within an allelic series)","8.57 upbm affinity estimate (log intensity, higher = more binding, comparable within an allelic series)"
GCTCGGTA,"8.46 upbm affinity estimate (log intensity, higher = more binding, comparable within an allelic series)","8.43 upbm affinity estimate (log intensity, higher = more binding, comparable within an allelic series)"
GATTAAAC,"9.54 upbm affinity estimate (log intensity, higher = more binding, comparable within an allelic series)","8.63 upbm affinity estimate (log intensity, higher = more binding, comparable within an allelic series)"
AGAGCAAG,"8.36 upbm affinity estimate (log intensity, higher = more binding, comparable within an allelic series)","8.46 upbm affinity estimate (log intensity, higher = more binding, comparable within an allelic series)"
ACCTGCAC,"8.57 upbm affinity estimate (log intensity, higher = more binding, comparable within an allelic series)","8.45 upbm affinity estimate (log intensity, higher = more binding, comparable within an allelic series)"
